# Assay results as given in PubChem BioAssay AID623944 (Vanderbilt Specialized Chemistry Center, 2012).
# Calls of active or inactive are those of the source. No rule for the calls is given here.
# Assay: PubChem AID 623944
# Settings: Ricerca radioligand binding panel, % inhibition, at 10 µM, stronger effect = higher value
structure (smiles),measurement,setting,value
O=C(Nc1ccc(N(Cc2ccsc2)C(=O)Cn2nnc3ccccc32)cc1)C1CC1,inhibition,GABA-A flunitrazepam site inhibition,22%
same,inhibition,adenosine A3 binding inhibition,20%
same,inhibition,androgen receptor binding inhibition,42%
same,inhibition,,75% (inactive)
same,inhibition,cannabinoid CB1 binding inhibition,25%
same,inhibition,dopamine D2S binding inhibition,4%
same,inhibition,dopamine transporter binding inhibition,12%
same,inhibition,hERG binding inhibition,15%
same,inhibition,kappa opioid binding inhibition,20%
same,inhibition,muscarinic M1 binding inhibition,-7%
same,inhibition,norepinephrine transporter binding inhibition,18%
same,inhibition,serotonin transporter binding inhibition,-1%
same,inhibition,sigma receptor binding inhibition,42%
